Experimental data from the supplement of paper PMC7724964.

T1: HOMER3 1-118 WH1 (domain begin residue: 1, domain end residue: 118), Q9NSC5
T1 chain: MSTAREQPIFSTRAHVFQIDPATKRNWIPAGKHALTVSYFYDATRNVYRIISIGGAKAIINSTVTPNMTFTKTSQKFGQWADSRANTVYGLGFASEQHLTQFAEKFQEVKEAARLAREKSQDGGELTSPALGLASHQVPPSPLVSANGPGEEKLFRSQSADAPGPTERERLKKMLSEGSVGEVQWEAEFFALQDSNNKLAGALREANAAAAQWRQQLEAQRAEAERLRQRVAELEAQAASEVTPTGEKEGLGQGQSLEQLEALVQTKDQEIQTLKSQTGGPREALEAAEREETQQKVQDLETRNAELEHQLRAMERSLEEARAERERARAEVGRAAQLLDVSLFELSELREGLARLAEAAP

T2: HOMER2 1-111 WH1 (domain begin residue: 1, domain end residue: 111), Q9NSB8
T2 chain: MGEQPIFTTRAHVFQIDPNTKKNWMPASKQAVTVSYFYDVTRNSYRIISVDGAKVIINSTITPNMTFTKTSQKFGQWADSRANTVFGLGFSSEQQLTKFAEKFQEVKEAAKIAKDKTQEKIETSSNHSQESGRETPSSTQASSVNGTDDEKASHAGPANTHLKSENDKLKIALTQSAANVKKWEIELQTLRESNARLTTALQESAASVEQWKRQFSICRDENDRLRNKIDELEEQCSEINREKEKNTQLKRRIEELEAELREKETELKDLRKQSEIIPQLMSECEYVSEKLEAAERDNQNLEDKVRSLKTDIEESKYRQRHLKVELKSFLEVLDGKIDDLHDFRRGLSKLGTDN

T3: GNAZ 2-355 G-alpha (domain begin residue: 2, domain end residue: 355), P19086
T3 chain: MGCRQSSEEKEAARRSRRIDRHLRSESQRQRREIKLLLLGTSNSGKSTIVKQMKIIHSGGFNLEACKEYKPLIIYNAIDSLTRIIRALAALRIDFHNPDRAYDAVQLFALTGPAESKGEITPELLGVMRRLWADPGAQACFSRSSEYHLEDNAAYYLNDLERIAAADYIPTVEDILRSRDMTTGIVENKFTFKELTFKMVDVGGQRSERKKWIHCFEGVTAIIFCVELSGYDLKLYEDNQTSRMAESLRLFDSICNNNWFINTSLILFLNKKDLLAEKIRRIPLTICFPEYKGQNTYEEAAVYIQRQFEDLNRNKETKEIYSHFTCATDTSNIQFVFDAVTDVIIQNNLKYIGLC

T4: HOMER1 1-163 WH1 (domain begin residue: 1, domain end residue: 163), Q86YM7
T4 chain: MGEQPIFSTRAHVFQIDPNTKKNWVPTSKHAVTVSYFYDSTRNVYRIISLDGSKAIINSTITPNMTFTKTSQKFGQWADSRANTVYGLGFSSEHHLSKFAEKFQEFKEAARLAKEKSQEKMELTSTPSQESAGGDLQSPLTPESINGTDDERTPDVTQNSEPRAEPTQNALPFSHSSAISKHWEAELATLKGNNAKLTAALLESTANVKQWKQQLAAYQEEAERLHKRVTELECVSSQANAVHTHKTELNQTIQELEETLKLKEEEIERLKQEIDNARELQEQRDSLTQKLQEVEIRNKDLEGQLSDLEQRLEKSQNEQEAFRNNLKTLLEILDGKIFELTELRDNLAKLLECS

T5: HNF4A 148-377 Hormone_recep (domain begin residue: 148, domain end residue: 377), P41235
T5 chain: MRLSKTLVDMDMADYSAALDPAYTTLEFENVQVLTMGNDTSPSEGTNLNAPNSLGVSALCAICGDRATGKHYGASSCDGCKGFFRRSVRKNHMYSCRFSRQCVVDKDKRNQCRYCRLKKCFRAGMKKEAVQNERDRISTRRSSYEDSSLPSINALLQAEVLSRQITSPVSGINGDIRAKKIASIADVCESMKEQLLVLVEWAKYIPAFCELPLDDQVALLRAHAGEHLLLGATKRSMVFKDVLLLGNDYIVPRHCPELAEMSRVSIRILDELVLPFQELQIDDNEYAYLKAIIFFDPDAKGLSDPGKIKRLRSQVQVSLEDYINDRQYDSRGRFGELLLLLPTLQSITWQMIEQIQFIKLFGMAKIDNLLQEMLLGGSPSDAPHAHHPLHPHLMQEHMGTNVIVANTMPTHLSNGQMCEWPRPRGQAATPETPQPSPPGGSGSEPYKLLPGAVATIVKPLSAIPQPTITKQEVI

B1: unnamed (peptide)
chain: TQAFQHDHFWESLVMF
B2: unnamed (peptide)
chain: VFTFTMSWDAWEYILY
B3: unnamed (peptide)
chain: ALEMTMEQWTYFLQEW
B4: unnamed (peptide)
chain: YMMDQHAWELLMTMMA
B5: unnamed (peptide)
chain: WGSLDWEVALKPPVEF
B6: unnamed (peptide)
chain: SHITLIHEPPYGWTTN
B7: unnamed (peptide)
chain: SLDQSDIRHIFYWMEW
B8: unnamed (peptide)
chain: VMTLTELQDWLNAAYV
B9: unnamed (peptide)
chain: TVSVTNIDMDMLSFLL
B10: unnamed (peptide)
chain: FYIYDTWVEWPPVVTV
B11: unnamed (peptide)
chain: QVAMSEQSLNYFLTLL
B12: unnamed (peptide)
chain: YNELEPEVAAWWWQYV
B13: unnamed (peptide)
chain: GNHIWYWDQDEKLLEL
B14: unnamed (peptide)
chain: SDWLSTVWEHPMDWGA
B15: unnamed (peptide)
chain: HWVIPWETVPAPHEFH
B16: unnamed (peptide)
chain: WEEWTNWASPPHEYRF
B17: unnamed (peptide)
chain: YHYIAEVPEQFVDMHR
B18: unnamed (peptide)
chain: MEVMPPQGFQDAFLST
B19: unnamed (peptide)
chain: RQYKWWEWLVVQQPKA
B20: unnamed (peptide)
chain: QHMHFVMLDEIMYGMW
B21: unnamed (peptide)
chain: YRYIAEVPEQFVDMHR
B22: unnamed (peptide)
chain: VPWGDAQFSWPVEWMI
B23: unnamed (peptide)
chain: SPPQDVPPLWEYYHIW
B24: unnamed (peptide)
chain: YQMTDWTTWEHFMHMT
B25: unnamed (peptide)
chain: PNHWFVIPIGEWYQKI
B26: unnamed (peptide)
chain: NWWHSDLQPPQEWQDE
B27: unnamed (peptide)
chain: PDVLQQLWEAMRSENW
B28: unnamed (peptide)
chain: DAEMQDFIMAWWPELV
B29: unnamed (peptide)
chain: DWQGDHVHFWDLITME

Biological target: T1, HOMER3 1-118 WH1 (domain begin residue: …
Test: phage ELISA signal ratio (GST-PRM binding over GST background); higher = stronger binding of peptide-phage to the PRM
Procedure, shortened: (§1)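 Approximately 48 individual clones from selection rounds 4 and 5 were tested by phage ELISA, and those scoring positive were sequenced. They came from five rounds of selecting an M13 phage library of randomized, cysteine-free, glycine-flanked hexadecapeptides on the gene-8 major coat protein against human peptide recognition domains fused to the C-terminus of glutathione S-transferase (GST) in 96-well plates. Each figure in the table is the ELISA signal on the GST-domain fusion relative to the signal on GST alone.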

Binder | phage ELISA signal ratio
B1 | 4.73
B17 | 10.5
B19 | 5.84

biological target: HSPA9 438-651 HSP70 (domain begin residue: 438, domain end residue: 651), P38646; test: as above
Procedure, shortened: as §1

Chain of HSPA9 438-651 HSP70 (domain begin residue: 438, domain end residue: 651), P38646 (P38646 whole entry): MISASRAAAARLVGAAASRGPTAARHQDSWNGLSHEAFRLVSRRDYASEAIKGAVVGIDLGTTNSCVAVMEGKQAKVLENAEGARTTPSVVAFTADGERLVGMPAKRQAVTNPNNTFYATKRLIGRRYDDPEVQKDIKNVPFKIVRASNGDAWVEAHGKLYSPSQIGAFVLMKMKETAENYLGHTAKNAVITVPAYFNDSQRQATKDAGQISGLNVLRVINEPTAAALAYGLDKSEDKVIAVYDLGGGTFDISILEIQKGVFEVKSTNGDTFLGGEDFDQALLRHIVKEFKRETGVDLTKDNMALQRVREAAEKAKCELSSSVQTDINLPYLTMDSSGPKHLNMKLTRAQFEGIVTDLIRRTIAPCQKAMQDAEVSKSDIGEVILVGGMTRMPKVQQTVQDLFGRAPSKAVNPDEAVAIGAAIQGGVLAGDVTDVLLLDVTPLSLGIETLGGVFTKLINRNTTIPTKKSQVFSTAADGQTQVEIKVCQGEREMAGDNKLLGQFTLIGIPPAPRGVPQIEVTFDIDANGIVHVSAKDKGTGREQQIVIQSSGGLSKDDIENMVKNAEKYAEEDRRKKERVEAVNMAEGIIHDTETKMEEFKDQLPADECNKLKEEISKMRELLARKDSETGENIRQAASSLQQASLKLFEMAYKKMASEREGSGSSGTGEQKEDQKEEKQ

Binder | phage ELISA signal ratio
B2 | 18.4
B3 | 10.8
B4 | 16.4
B8 | 15
B9 | 15
B10 | 6.36
B11 | 3.89
B22 | 8.49
B24 | 6.13

Biological target: T2, HOMER2 1-111 WH1 (domain begin residue: …
Test: as above
Procedure, shortened: as §1

Binder | phage ELISA signal ratio
B5 | 17.9
B6 | 14.3
B14 | 13.5
B15 | 15.2
B16 | 10.2
B21 | 15.5

biological target: HSPA8 394-614 HSP70 (domain begin residue: 394, domain end residue: 614), P11142; test: as above
Procedure, shortened: as §1

Chain of HSPA8 394-614 HSP70 (domain begin residue: 394, domain end residue: 614), P11142 (P11142 whole entry, looked up, tested part not stated): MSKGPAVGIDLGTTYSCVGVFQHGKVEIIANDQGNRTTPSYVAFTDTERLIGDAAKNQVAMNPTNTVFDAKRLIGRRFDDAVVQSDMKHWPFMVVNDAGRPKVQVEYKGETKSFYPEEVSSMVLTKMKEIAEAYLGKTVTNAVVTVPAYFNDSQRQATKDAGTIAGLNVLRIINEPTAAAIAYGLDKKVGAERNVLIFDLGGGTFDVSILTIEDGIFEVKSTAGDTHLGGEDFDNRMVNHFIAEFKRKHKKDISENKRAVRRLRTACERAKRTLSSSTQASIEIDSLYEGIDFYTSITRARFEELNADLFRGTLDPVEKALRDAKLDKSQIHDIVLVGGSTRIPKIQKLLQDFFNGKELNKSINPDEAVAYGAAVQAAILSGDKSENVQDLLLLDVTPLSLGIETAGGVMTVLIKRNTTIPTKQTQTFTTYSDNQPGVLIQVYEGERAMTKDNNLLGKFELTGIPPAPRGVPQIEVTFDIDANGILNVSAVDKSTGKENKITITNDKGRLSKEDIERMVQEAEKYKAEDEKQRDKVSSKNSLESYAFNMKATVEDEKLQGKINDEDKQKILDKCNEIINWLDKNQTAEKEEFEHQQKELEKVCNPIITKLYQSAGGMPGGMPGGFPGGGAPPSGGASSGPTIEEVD

Binder | phage ELISA signal ratio
B7 | 10.4
B12 | 8.35
B20 | 23.6
B27 | 20.4
B28 | 8.68

Biological target: T3, GNAZ 2-355 G-alpha (domain begin …
Test: as above
Procedure, shortened: as §1

Binder | phage ELISA signal ratio
B13 | 30.4
B23 | 32.1

Biological target: T4, HOMER1 1-163 WH1 (domain begin residue: …
Test: as above
Procedure, shortened: as §1

Binder | phage ELISA signal ratio
B18 | 4.78
B26 | 4.77

biological target: HGS 1-154 VHS (domain begin residue: 1, domain end residue: 154), O14964; test: as above
Procedure, shortened: as §1

Chain of HGS 1-154 VHS (domain begin residue: 1, domain end residue: 154), O14964 (O14964 whole entry): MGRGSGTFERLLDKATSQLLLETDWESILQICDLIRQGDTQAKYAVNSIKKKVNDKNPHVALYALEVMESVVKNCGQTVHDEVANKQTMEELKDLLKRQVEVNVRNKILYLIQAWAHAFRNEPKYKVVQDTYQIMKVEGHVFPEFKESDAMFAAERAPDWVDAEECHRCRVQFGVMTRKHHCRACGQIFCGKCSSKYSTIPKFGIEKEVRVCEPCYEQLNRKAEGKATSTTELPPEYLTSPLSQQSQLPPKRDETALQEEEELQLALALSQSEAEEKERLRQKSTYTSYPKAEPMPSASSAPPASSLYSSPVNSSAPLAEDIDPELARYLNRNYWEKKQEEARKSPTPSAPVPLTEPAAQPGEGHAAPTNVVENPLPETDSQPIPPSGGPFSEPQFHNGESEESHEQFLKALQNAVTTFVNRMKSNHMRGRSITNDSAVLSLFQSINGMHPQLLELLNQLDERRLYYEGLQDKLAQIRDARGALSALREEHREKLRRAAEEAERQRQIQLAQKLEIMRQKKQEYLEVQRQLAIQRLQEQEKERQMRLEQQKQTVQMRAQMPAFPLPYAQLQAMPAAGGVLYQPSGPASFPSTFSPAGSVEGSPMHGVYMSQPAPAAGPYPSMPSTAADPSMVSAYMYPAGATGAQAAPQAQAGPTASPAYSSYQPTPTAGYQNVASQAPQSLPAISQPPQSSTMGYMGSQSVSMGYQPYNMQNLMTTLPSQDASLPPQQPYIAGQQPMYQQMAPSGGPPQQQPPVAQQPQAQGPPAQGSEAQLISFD

Binder | phage ELISA signal ratio
B25 | 15.9

Biological target: T5, HNF4A 148-377 Hormone_recep (domain …
Test: as above
Procedure, shortened: as §1

Binder | phage ELISA signal ratio
B29 | 10.8
